Drawing on article PMC7819943, “Rice protein-binding microarrays: a tool to detect cis-acting elements near promoter regions in rice”, this text covers binding signal for 44 sequences.

Over roughly 68,000 sequences, “fluorescence intensity (a.u.)” has its median near 9,100; the highest 2% begin near 16,000. The full list was thinned out, with the highest values kept by preference.

OsWRKY34, sequence (Q0JBA9 entry or part of it): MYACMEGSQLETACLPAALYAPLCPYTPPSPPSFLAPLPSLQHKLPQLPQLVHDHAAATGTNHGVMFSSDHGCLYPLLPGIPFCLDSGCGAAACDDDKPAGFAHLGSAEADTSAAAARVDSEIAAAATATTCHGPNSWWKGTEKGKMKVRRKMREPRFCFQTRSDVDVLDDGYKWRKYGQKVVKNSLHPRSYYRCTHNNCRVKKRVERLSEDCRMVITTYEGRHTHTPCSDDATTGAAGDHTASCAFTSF

The target of this test is OsWRKY34 (Oryza sativa, UniProt Q0JBA9 1-250). Description: protein-binding microarray (RPBM); PBS, 2% BSA, 51.3 ng/ul salmon testes DNA, 50 uM zinc acetate, 200 nM TF, 25 C, 1 h; high values mean tight binding. Conditions: protein: recombinant; tags: N-terminal polyhistidine and DsRed monomer fusion (pET32a); label: CyDye5-dUTP incorporated in the synthesized complementary strand; 3' TTTTT single-stranded linker to array surface; dsDNA, one strand shown. In outline:
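The binding signal for each feature is its fluorescence intensity in arbitrary units. An Axon 4000B scanner was used to read a custom Agilent array that had been made double-stranded with Cy5-dUTP primer extension, blocked with 2% BSA, incubated at 25 °C for 1 h with 200 nM protein in PBS, 2% BSA, salmon testes DNA and 50 µM zinc acetate, and washed. The protein was an N-terminal polyhistidine–DsRed transcription factor fusion from E. coli BL21-CodonPlus, purified on Ni–NTA.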
Consider “ATACAATCTACTTGAATCGTTTTTTCTTTACTTTTCAGTTCGGAGTCACCTAGTGCAG”, for which the binding signal was 9840 fluorescence intensity (a.u.).
For “ACTTAGCAGCACTTGTCCCGTTCTCCTGAAGACAGTCCAACGGAGTCACCTAGTGCAG” the value was 9480 fluorescence intensity (a.u.); for “CAGTAATTGTCACTATCTTATTACACATTATTCTGTCCAGCGGAGTCACCTAGTGCAG”, 8060 fluorescence intensity (a.u.); for “TCCTGTCCAGTCTCCACTCGCAAACCCTTCTCGCCGCCATCGGAGTCACCTAGTGCAG”, 10400 fluorescence intensity (a.u.).
In the case of “GACCGCTTCACCCGCCCAATCAAAACCGTCCATCCATCCCCGGAGTCACCTAGTGCAG”, the binding signal is 10300 fluorescence intensity (a.u.).
Consider “CAGTAACAATCACTCATTCTCAGTATCTGCTACTCCTCTACGGAGTCACCTAGTGCAG”, for which the binding signal is 8710 fluorescence intensity (a.u.).
To “CTCCTCTTTGTGTGTAGACTGAAAAGGTGGAAAGTTTACCCGGAGTCACCTAGTGCAG” belongs 9750 fluorescence intensity (a.u.); to “CGCGTAACCCACCCAATGTTTCACTCCTGCAGCACTTGACCGGAGTCACCTAGTGCAG”, 9370 fluorescence intensity (a.u.); to “CTATATATTTACCCACTGTATACCTCTGTCATGAAAGCATCGGAGTCACCTAGTGCAG”, 11500 fluorescence intensity (a.u.).
To “CTCGTTTGATCTCTCAGTTGGGAGCATTATTTCTGCGCATCGGAGTCACCTAGTGCAG” belongs 10800 fluorescence intensity (a.u.); to “CAACGGCGAATCAACGCCCGAACCGACTCTTTTATCTTTTCGGAGTCACCTAGTGCAG”, 9920 fluorescence intensity (a.u.); to “ACAAATTTGTAGCCCGCTGCTCTTCTCTCTCATCTTTTATCGGAGTCACCTAGTGCAG”, 9220 fluorescence intensity (a.u.).
On to “GTCCGCATCTCATCCTTCCGCAAGTCCGTATCTCATCCCTCGGAGTCACCTAGTGCAG”, for which the binding signal is 10400 fluorescence intensity (a.u.).
To “CGTATACCTCGGAGAAGTTCTCATCCGCTGACGTGTCCCGCGGAGTCACCTAGTGCAG” belongs 19600 fluorescence intensity (a.u.); to “TCCCTCGGTCCCATCGTATATATATATACCGTATGTCCCGCGGAGTCACCTAGTGCAG”, 9470 fluorescence intensity (a.u.).
To “CACCTCACCCTCACCCGCACACGCCGACACCCCGACGCGTCGGAGTCACCTAGTGCAG” belongs 9390 fluorescence intensity (a.u.).
For “CTTCTTTCTCAATATGTGATTTTCTTTCCTTAATCTCGTTCGGAGTCACCTAGTGCAG” the value was 8680 fluorescence intensity (a.u.).
As for “CTCCGTCGCTGACTGCAACCTCCACCCACACGGCACCCATCGGAGTCACCTAGTGCAG”, the binding signal was 8090 fluorescence intensity (a.u.).
Turning to “TATCTCTCTCCCGCTGACAACCCGGTCACACCGAACCAACCGGAGTCACCTAGTGCAG”, the binding signal is 8990 fluorescence intensity (a.u.).
For the sequence “CCTCTCACTGCTAGTGCCCCACACCGTTCTTCGCTGCCCACGGAGTCACCTAGTGCAG”, the binding signal is 11800 fluorescence intensity (a.u.).
To “TTTGCACACGGGTGACTCGTCTCTTTGTACTCACTCTCTCCGGAGTCACCTAGTGCAG” belongs 9840 fluorescence intensity (a.u.); to “CTAATACGTGGGTCTCACTATTGTCTTCTTGTTTGACTGACGGAGTCACCTAGTGCAG”, 10700 fluorescence intensity (a.u.); to “CCTATTCTAACACTGACGGGTGGGTCTCACAGGGTGACTCCGGAGTCACCTAGTGCAG”, 16900 fluorescence intensity (a.u.).
As for “TCCTCTGTTTTACACTTGCATTCCTATCAGAATCCTATATCGGAGTCACCTAGTGCAG”, the binding signal was 9540 fluorescence intensity (a.u.).
To “CCCGTCGATCCACCGCGGGGACAAGCTCTAGATCTCTCTCCGGAGTCACCTAGTGCAG” belongs 8440 fluorescence intensity (a.u.); to “CAGGCATGTCCAGTATAGGTGTTATTATATTTTATTATTACGGAGTCACCTAGTGCAG”, 8910 fluorescence intensity (a.u.).
On to “CTCCCTCCTTTTCTAAATGTTTGACACCATTGACTTTTTTCGGAGTCACCTAGTGCAG”, for which the binding signal was 8470 fluorescence intensity (a.u.).
For the sequence “ACTCCCTCCTTCCCTAAATGTTTGACACCGTTGACTTTTTCGGAGTCACCTAGTGCAG”, the binding signal is 19600 fluorescence intensity (a.u.).
Take “ACTTCTTTAGGCGTTGACTTCTCCCTTTTCCTTTACTATTCGGAGTCACCTAGTGCAG”: the binding signal was 14800 fluorescence intensity (a.u.).
For “TCCCTCTGTTCAAAATGTTTGACACCGTTGACTTTTTAAGCGGAGTCACCTAGTGCAG” the value was 20700 fluorescence intensity (a.u.).
For “TATACTCCCTCCATTTCAAAATGTTTGACACCGTTGACTTCGGAGTCACCTAGTGCAG” the value was 9590 fluorescence intensity (a.u.); for “TACTCCCTTCTTCCTTAGATGTTTGACACCGTTGACTTTTCGGAGTCACCTAGTGCAG”, 16900 fluorescence intensity (a.u.).
To “CTCCATCCGTTTTAAAATGTTTGACACCGTTGACTTTTTACGGAGTCACCTAGTGCAG” belongs 27300 fluorescence intensity (a.u.); to “TTGACTGGGTTTTTCTTTTTTTTTTCTGTTTTGTTGTTTGCGGAGTCACCTAGTGCAG”, 10100 fluorescence intensity (a.u.).
On to “GTCACCGTCTCGTCTCCGTCTCCGCCGCTCGTCGTCGACCCGGAGTCACCTAGTGCAG”, for which the binding signal is 12600 fluorescence intensity (a.u.).
To “CATCTTTGTGGTTGTGTGGGTGTGTGTGTATATATATACCCGGAGTCACCTAGTGCAG” belongs 8180 fluorescence intensity (a.u.).
For “TCGTTTTTCTCTTTAGTGTGTGTGTGTTGCGTTTTTGCAACGGAGTCACCTAGTGCAG” the value was 10300 fluorescence intensity (a.u.).
On to “ACTTCCCATTGTTGTTGCCATCGCCGCCGCCGCCGCCGCCCGGAGTCACCTAGTGCAG”, for which the binding signal is 12200 fluorescence intensity (a.u.).
Consider “GCTTGCAGGGCTTGGTTGTTTCTTCTTCCGTTTTTTTTTACGGAGTCACCTAGTGCAG”, for which the binding signal is 13600 fluorescence intensity (a.u.).
With “TTGACACCGTTGACTTTTTAGCACATGTTTGACCGTTCGTCGGAGTCACCTAGTGCAG”, the binding signal is 35800 fluorescence intensity (a.u.).
With “GTGGAGCTATACCTTCTACTCTCAGCAATTGTCCTTTAGACGGAGTCACCTAGTGCAG”, the binding signal is 9460 fluorescence intensity (a.u.).
Take “GACACCGTTGACTTTTTAGCACATGTTTGACCGCTCATCTCGGAGTCACCTAGTGCAG”: the binding signal was 32800 fluorescence intensity (a.u.).
Regarding “CTCTGAATGGCCTTGTCACCCTTTTTATTCATTCATGCTCCGGAGTCACCTAGTGCAG”, the binding signal is 9200 fluorescence intensity (a.u.).
To “ATTTCTCTTGCCTATGTTTTCATTTTGCAATTATTTTTGTCGGAGTCACCTAGTGCAG” belongs 10500 fluorescence intensity (a.u.).
